We go through 42 sequences from article PMC7819943, “Rice protein-binding microarrays: a tool to detect cis-acting elements near promoter regions in rice”.

Over roughly 68,000 sequences, “fluorescence intensity (a.u.)” has its median near 9,100; the highest 2% begin near 16,000. This excerpt belongs to a sample that is enriched for the highest values.

Chain of OsWRKY34 (Q0JBA9 entry or part of it): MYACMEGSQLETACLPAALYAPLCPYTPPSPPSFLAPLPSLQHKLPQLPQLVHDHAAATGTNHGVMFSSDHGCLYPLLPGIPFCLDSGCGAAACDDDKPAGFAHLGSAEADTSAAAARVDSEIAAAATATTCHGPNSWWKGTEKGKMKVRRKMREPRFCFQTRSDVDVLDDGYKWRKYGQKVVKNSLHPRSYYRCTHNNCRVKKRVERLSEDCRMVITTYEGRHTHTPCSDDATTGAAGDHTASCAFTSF

The assay addresses OsWRKY34 (Oryza sativa, UniProt Q0JBA9 1-250). The assay can be described thus: protein-binding microarray (RPBM); PBS, 2% BSA, 51.3 ng/ul salmon testes DNA, 50 uM zinc acetate, 200 nM TF, 25 C, 1 h; high values mean tight binding. The note with it: protein: recombinant; tags: N-terminal polyhistidine and DsRed monomer fusion (pET32a); label: CyDye5-dUTP incorporated in the synthesized complementary strand; 3' TTTTT single-stranded linker to array surface; dsDNA, one strand shown. The procedure, abridged:
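Binding signal is defined as the fluorescence intensity of each feature in arbitrary units, read on an Axon 4000B scanner. Transcription factors with N-terminal polyhistidine and DsRed fusions came from E. coli BL21-CodonPlus and were purified on Ni–NTA. They were incubated at 200 nM for 1 h at 25 °C on a custom Agilent array that had been made double-stranded with Cy5-dUTP, with 50 µM zinc acetate present, and the array was washed.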
On to “CTATGTTCATCCTCGTGTCATATTGTGTTCATCTTCATACCGGAGTCACCTAGTGCAG”, for which the binding signal is 11600 fluorescence intensity (a.u.).

Turning to “ACACCGCTGACTTTTTAAAACATGTTTTACCGTTCGTCTTCGGAGTCACCTAGTGCAG”, the binding signal was 13600 fluorescence intensity (a.u.).

Take “TTTTAATGTATGACGCTGTTGACTTTTTATCCAACGTTTGCGGAGTCACCTAGTGCAG”: the binding signal was 16400 fluorescence intensity (a.u.).

Turning to “CATTCACAACATCAAATTACATCTGCAGAGAGATCGCTCGCGGAGTCACCTAGTGCAG”, the binding signal is 33900 fluorescence intensity (a.u.).

On to “AGCTTTCACCTCATTAAGACCGGTATCTGTTGAGACTTGACGGAGTCACCTAGTGCAG”, for which the binding signal was 8860 fluorescence intensity (a.u.).

As to “CTTGTACATCTGTCTTGCTAGAGTCTTTCACAAGATTACACGGAGTCACCTAGTGCAG”, the binding signal was 8080 fluorescence intensity (a.u.).

With “TAAGACGTTTTGACTTTTTTTTTTCCTATTTAAACCTTTTCGGAGTCACCTAGTGCAG”, the binding signal was 13500 fluorescence intensity (a.u.).

Turning to “ACGCCGTTGACTTTTTTAAACATGTTTGACTGTTCGTCTTCGGAGTCACCTAGTGCAG”, the binding signal is 38200 fluorescence intensity (a.u.).

Consider “GAGGGAGTATTATCTTCTGAACATATGTTTGACCATTGGACGGAGTCACCTAGTGCAG”, for which the binding signal was 8940 fluorescence intensity (a.u.).

On to “GAGTAGTAAGTTATATCCCTCAACCATTTCACTTCACACACGGAGTCACCTAGTGCAG”, for which the binding signal was 9600 fluorescence intensity (a.u.).

As for “CTTCTCCTGCTTGTTTCCTTGTCTTGTGGTGCATCACATCCGGAGTCACCTAGTGCAG”, the binding signal was 8810 fluorescence intensity (a.u.).

As to “ATATGGCATTGTTTCTGTGTTATTCAGGCGCACCTTTAAACGGAGTCACCTAGTGCAG”, the binding signal was 10100 fluorescence intensity (a.u.).

For “AAGTTATAAGATGTTTTGACTTTGGTCAAAGTCAAACTGCCGGAGTCACCTAGTGCAG”, the binding signal was 14600 fluorescence intensity (a.u.).

Regarding “AGAATGGTCTTATATGTTGTGTAGTGGTGTGTGGGCGTGTCGGAGTCACCTAGTGCAG”, the binding signal was 8170 fluorescence intensity (a.u.).

Consider “CTCCGTCACTCAGATTTAATACATGACTCTCTATTATTCCCGGAGTCACCTAGTGCAG”, for which the binding signal was 9060 fluorescence intensity (a.u.).

As to “GTTTTGAAAGGTATTGTTGGGTAGTAATAGGCTTCATCTTCGGAGTCACCTAGTGCAG”, the binding signal is 10200 fluorescence intensity (a.u.).

Take “TTAATTTCACGGTTTCATCTCGACATCTCATCATCTGTTTCGGAGTCACCTAGTGCAG”: the binding signal was 12100 fluorescence intensity (a.u.).

Take “GTGGGGATGGAGGCGTCGTCGGGGTCGTCGTAGAGGTGGGCGGAGTCACCTAGTGCAG”: the binding signal was 9240 fluorescence intensity (a.u.).

Take “CGAGGTCGTTTGGTTTTCTTTTCCTTTTTGGTTGTGTGTTCGGAGTCACCTAGTGCAG”: the binding signal was 9070 fluorescence intensity (a.u.).

Regarding “TTGGGTTGGGTTGGGTGGTCCATTCTGTACGGTGCGCCGGCGGAGTCACCTAGTGCAG”, the binding signal was 19600 fluorescence intensity (a.u.).

As to “TGTCGCCATCGTATCACCGTCGCGTCGCCATCCCGTCGCCCGGAGTCACCTAGTGCAG”, the binding signal was 8070 fluorescence intensity (a.u.).

As for “AAACCCTAGCTCCGGATTCTTCTCCTCTCCTCCTTTCTTCCGGAGTCACCTAGTGCAG”, the binding signal was 8070 fluorescence intensity (a.u.).

Turning to “GAATCATGAGTTGGTTGGGTTGGCATTAAACTGTTTTGAGCGGAGTCACCTAGTGCAG”, the binding signal is 12100 fluorescence intensity (a.u.).

On to “GGTGGGTGGGCATTTGCAACAAAATAACTTACGGGGTGGACGGAGTCACCTAGTGCAG”, for which the binding signal is 17000 fluorescence intensity (a.u.).

Take “GGTTTTGCGGTTGAGCGAAACGACCCAATGGGAATCAAGACGGAGTCACCTAGTGCAG”: the binding signal is 60000 fluorescence intensity (a.u.).

For “AAATATTTGACGCCGTTGACTTTCTTAAACATGTTTAACTCGGAGTCACCTAGTGCAG”, the binding signal was 15700 fluorescence intensity (a.u.).

Regarding “GATCTCTCTCTCATCAGGACCCCGGCCTTAAGTTGTTTCTCGGAGTCACCTAGTGCAG”, the binding signal was 9120 fluorescence intensity (a.u.).

For the sequence “GTATAACGCCGTTGACTTTTTAACCAATGTTTGACCATTCCGGAGTCACCTAGTGCAG”, the binding signal was 40400 fluorescence intensity (a.u.).

For the sequence “ATCTGGTCTGCAGGTATTTTCTTTGTATTGTATATTTCTACGGAGTCACCTAGTGCAG”, the binding signal was 10000 fluorescence intensity (a.u.).

In the case of “AACTTGCGAAAATTTGACTATCAATTAGCTGGGCGATTGACGGAGTCACCTAGTGCAG”, the binding signal is 32700 fluorescence intensity (a.u.).

Consider “CGTTGAGTTGGTTTAGGGGTGGACTGATTTGCCTTTGCCCCGGAGTCACCTAGTGCAG”, for which the binding signal was 12900 fluorescence intensity (a.u.).

On to “ATCACGGAGGAGGCGTTCGGGGAGGGAGGGTGGGGCGCGCCGGAGTCACCTAGTGCAG”, for which the binding signal is 24400 fluorescence intensity (a.u.).

For “TGTTGTTTTTTATGTGTGAACCTCTTTGATCTCAATGCAACGGAGTCACCTAGTGCAG”, the binding signal was 8510 fluorescence intensity (a.u.).

For “AAACGCTATTGACTTTTTTTATAAATGTATGACCATTCGTCGGAGTCACCTAGTGCAG”, the binding signal is 10400 fluorescence intensity (a.u.).

On to “ATTTAATTTCACCTACTACTACTACTATTCTTCTTATTAACGGAGTCACCTAGTGCAG”, for which the binding signal was 9430 fluorescence intensity (a.u.).

Consider “CGATGACAAGTTGACGCACCTTGGGTGTACTTTTTCCTTCCGGAGTCACCTAGTGCAG”, for which the binding signal is 8280 fluorescence intensity (a.u.).

As to “CTTAGTTCTCCGCGCTATTCACTTCTGCGCCGTCGCTTTTCGGAGTCACCTAGTGCAG”, the binding signal was 8640 fluorescence intensity (a.u.).

With “ATCTGTCAGTGCCACATCACCACCACACAACCGCAAAGAACGGAGTCACCTAGTGCAG”, the binding signal was 9250 fluorescence intensity (a.u.).

Regarding “CCTTATACTGTCTCACTTGTCTCACACTGAAACCGTTTTCCGGAGTCACCTAGTGCAG”, the binding signal is 8410 fluorescence intensity (a.u.).

With “TTACAACAAAACTAAGTAGGGGTGGGTATTTGCAACAAAACGGAGTCACCTAGTGCAG”, the binding signal is 17600 fluorescence intensity (a.u.).

Consider “GGCCTCTCAACTGACCCGTCTGCGAAATATGTTTATTTTCCGGAGTCACCTAGTGCAG”, for which the binding signal is 8060 fluorescence intensity (a.u.).

In the case of “GTGCCTGTTTGCTTCAGTGATGCTGGTGGTGGTTGCCTAACGGAGTCACCTAGTGCAG”, the binding signal was 9460 fluorescence intensity (a.u.).
